This is an account of results in PubChem BioAssay AID652208 (Broad Institute, 2013).

Structures are written as SMILES. Entries with a potency or affinity are not part of this list. Active and inactive are the calls of the source.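 Rule for the calls: active = Loss of cell signal with fitted half-effect dose at or below twice the top valid tested dose; inconclusive = Poor fit, or flat fit from -70 to -30 percent; inactive = Half-effect above limit, rising signal, or flat within 30 percent.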

The nature of this assay: HEK293T cell cytotoxicity, dose response, cytotoxicity control for HIV Vif inhibitor project, cherry-picks (AID 652208). The note with it: HEK293T viability, CellTiter-Glo luminescence, 24 h; series mostly up to 26 µM.
Take `O=C(Nc1cnccn1)Nc1ccccc1Cl`: the result was inactive.

As to `NS(=O)(=O)c1ccc(-c2ccc(/C=C3\SC(=O)NC3=O)o2)cc1`, the result was inactive.

Regarding `Cc1nnc2ccc(-c3ccc(NS(=O)(=O)c4ccc(Cl)s4)cc3)nn12`, the call was inactive.

For the compound `COc1cc2[nH]c(=O)n(CCCC(=O)NC3CCCCC3)c(=O)c2cc1OC`, the outcome was inactive. For the compound `Cc1ccc(NC(=O)/C=C/C(=O)O)c(NC(=O)c2ccccc2)c1`, the outcome was inactive. For the compound `CCC1(CC)NC(=O)N(CC(=O)Nc2ccc(OCc3ccccc3)cc2)C1=O`, the compound was classed as inactive. In the case of `CC(O)CN(C)CC/C=C1/c2ccccc2CSc2ccccc21` (centres undefined) it was “inactive”. With `COc1ccc(CN(CC(=O)NC2CCCC2)C(=O)CN2C(=O)COc3ccccc32)cc1`, the call was inactive.

With `CC(C)OC(=O)c1cn(-c2ccccc2)nc1-c1ccc2c(c1)OCCO2`, the result was inactive. `Cc1nc(SCC(=O)N2CCCC2=O)nc(C)c1C`: the outcome was inactive. On to `COC(CNC(=O)C1CCN(C(=O)c2cc3oc(C)cc3n2Cc2c(F)cccc2Cl)CC1)OC`, for which the outcome was inactive. For the compound `O=C(NNC(=O)c1cc2ccccc2oc1=O)c1ccccc1`, the result was inactive. `CCOC(=O)c1c(C)[nH]c(-c2csc(N)n2)c1C`: the result was inactive. Take `O=C(c1cc(-c2ccccc2O)on1)N1CCCCCC1`: the compound was classed as inactive. In the case of `O=C(CCCCn1ccc(=O)[nH]c1=O)Nc1ccc(O)c(C(=O)O)c1` it was “inactive”; in that of `CCN(CC)c1ccc2cc(C(N)=O)c(=O)oc2c1`, “inactive”; in that of `O=C(CCCSc1nc2ccccc2c(=O)[nH]1)c1ccccc1`, “inactive”. For `COc1cccc(NC(=O)c2cc(C(=O)Nc3cccc(OC)c3)n(C)n2)c1`, the compound was called inactive. Regarding `COc1ccc2cc(CCNS(=O)(=O)c3ccc(NC(C)=O)cc3)c(=O)[nH]c2c1`, the compound was classed as inactive.
